The record followed here is ChEMBL document CHEMBL1961873, “Compounds: GSK PKIS; Assays: Nanosyn kinase panel” (2012).

In general, inhibition refers to the relative decrease from the control value, in per cent.

SMILES strings stand for the structures.

In assay [1] the target is Protein kinase C gamma type (Homo sapiens) (UniProt P05129). The following applies: at 1 µM.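 Note: each value is an averaged percent inhibition of the enzyme.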
Assay [2] has as its target T1, Protein kinase C iota type (Homo sapiens) (UniProt P41743).
T1 sequence (whole entry): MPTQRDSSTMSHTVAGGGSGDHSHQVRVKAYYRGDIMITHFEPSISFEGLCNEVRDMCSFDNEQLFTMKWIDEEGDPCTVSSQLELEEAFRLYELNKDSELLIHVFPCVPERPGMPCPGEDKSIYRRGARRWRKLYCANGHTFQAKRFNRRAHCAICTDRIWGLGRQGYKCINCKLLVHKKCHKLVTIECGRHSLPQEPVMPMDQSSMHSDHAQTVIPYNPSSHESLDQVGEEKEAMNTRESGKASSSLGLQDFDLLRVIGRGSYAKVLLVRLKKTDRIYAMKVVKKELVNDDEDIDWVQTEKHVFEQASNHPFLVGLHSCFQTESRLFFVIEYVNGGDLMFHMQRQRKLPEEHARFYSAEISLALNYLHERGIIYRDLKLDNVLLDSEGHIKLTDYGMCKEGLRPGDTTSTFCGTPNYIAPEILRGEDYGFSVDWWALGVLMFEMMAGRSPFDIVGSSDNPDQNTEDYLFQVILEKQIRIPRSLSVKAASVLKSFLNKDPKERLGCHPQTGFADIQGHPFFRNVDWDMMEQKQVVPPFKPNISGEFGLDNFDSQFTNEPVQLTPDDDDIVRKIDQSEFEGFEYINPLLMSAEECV
As to conditions: at 0.1 µM.

Assay [3] has as its target T1, Protein kinase C iota type (Homo sapiens). As to conditions: at 1 µM.
Assay [4] addresses Protein kinase C theta type (Homo sapiens) (UniProt Q04759). The following applies: at 0.1 µM.
For assay [5] the target is unchanged. As to conditions: at 1 µM.
In assay [6] the target is Protein kinase C beta type (Homo sapiens) (UniProt P05771). The following applies: at 0.1 µM.
For assay [7] the target is unchanged. The following applies: at 1 µM.
For assay [8], the target named is T2, Serine/threonine-protein kinase D1 (Homo sapiens) (UniProt Q15139).
T2 sequence (whole entry): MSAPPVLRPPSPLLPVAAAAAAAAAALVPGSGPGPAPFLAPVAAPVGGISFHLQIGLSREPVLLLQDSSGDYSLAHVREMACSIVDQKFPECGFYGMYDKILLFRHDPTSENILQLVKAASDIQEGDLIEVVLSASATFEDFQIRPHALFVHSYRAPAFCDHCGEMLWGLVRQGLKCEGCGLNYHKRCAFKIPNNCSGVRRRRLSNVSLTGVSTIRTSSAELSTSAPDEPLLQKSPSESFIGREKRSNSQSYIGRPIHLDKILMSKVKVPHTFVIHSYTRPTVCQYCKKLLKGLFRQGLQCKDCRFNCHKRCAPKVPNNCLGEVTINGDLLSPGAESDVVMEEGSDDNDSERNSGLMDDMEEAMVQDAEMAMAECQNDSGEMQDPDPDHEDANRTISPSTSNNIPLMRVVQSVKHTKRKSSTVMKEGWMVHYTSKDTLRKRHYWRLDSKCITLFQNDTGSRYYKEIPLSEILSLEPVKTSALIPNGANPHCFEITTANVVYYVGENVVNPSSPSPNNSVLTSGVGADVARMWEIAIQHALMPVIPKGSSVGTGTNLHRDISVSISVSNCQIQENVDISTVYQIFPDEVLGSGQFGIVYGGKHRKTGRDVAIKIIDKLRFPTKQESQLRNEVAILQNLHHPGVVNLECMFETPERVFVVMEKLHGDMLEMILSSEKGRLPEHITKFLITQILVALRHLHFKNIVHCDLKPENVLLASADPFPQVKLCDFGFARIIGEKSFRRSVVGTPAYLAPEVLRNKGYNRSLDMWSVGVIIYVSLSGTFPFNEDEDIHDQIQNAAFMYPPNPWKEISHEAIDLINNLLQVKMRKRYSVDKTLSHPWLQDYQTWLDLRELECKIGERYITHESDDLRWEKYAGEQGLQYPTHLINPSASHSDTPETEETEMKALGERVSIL
The following applies: at 0.1 µM.

For assay [9], the target named is T2, Serine/threonine-protein kinase D1 (Homo sapiens). As to conditions: at 1 µM.
Assay [10] has as its target T3, Serine/threonine-protein kinase D2 (Homo sapiens) (UniProt Q9BZL6).
T3 sequence (whole entry): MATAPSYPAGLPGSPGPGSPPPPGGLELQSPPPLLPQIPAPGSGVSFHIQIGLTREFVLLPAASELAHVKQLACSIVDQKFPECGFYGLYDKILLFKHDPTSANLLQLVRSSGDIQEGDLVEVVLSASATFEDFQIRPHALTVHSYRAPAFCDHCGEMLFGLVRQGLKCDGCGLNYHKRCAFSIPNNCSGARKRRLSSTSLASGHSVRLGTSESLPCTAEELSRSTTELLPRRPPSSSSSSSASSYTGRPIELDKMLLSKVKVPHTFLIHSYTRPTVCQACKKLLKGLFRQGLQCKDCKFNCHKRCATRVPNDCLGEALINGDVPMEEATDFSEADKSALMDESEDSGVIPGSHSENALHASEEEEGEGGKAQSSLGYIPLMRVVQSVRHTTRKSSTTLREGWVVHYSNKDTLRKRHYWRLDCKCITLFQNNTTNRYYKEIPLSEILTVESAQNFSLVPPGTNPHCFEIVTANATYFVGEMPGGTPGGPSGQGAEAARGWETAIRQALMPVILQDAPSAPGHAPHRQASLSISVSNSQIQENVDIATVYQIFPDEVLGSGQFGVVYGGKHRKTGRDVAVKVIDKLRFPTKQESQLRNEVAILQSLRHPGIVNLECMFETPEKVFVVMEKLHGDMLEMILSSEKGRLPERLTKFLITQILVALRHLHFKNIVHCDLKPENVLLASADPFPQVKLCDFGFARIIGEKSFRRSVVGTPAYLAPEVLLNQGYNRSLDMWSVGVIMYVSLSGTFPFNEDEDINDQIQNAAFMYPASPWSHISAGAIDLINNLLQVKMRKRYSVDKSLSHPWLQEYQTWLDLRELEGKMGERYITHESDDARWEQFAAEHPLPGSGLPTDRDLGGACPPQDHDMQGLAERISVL
As to conditions: at 0.1 µM.

In assay [11] the target is T3, Serine/threonine-protein kinase D2 (Homo sapiens). The following applies: at 1 µM.
The target of assay [12] is T4, Serine/threonine-protein kinase D3 (Homo sapiens) (UniProt O94806).
T4 sequence (whole entry): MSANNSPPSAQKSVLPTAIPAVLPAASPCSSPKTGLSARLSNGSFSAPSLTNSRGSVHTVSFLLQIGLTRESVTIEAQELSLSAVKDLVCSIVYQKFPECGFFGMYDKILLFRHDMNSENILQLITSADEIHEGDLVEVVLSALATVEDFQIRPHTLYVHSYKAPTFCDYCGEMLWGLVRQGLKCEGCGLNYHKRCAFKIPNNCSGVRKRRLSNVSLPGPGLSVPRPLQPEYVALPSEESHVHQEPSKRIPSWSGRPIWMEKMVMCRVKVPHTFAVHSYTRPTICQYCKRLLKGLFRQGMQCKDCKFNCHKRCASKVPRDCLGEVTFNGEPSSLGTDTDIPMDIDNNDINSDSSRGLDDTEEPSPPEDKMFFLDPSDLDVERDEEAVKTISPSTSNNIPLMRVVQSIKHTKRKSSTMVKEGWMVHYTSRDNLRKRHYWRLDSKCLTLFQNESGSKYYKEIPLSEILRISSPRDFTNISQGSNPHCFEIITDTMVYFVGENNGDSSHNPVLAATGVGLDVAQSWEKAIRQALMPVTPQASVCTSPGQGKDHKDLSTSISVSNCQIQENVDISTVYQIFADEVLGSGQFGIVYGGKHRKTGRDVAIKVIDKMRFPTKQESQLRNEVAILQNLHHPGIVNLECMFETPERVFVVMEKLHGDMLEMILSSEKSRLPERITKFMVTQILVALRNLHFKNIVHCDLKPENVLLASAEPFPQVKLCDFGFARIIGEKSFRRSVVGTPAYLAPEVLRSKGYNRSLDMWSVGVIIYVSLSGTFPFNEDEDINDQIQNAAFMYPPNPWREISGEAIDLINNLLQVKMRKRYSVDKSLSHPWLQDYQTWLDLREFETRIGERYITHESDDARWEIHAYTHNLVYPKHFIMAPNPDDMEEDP
The following applies: at 0.1 µM.

Assay [13] concerns the target T4, Serine/threonine-protein kinase D3 (Homo sapiens). The following applies: at 1 µM.
In assay [14] the target is T5, cGMP-dependent protein kinase 1 (Homo sapiens) (UniProt Q13976).
T5 sequence (whole entry): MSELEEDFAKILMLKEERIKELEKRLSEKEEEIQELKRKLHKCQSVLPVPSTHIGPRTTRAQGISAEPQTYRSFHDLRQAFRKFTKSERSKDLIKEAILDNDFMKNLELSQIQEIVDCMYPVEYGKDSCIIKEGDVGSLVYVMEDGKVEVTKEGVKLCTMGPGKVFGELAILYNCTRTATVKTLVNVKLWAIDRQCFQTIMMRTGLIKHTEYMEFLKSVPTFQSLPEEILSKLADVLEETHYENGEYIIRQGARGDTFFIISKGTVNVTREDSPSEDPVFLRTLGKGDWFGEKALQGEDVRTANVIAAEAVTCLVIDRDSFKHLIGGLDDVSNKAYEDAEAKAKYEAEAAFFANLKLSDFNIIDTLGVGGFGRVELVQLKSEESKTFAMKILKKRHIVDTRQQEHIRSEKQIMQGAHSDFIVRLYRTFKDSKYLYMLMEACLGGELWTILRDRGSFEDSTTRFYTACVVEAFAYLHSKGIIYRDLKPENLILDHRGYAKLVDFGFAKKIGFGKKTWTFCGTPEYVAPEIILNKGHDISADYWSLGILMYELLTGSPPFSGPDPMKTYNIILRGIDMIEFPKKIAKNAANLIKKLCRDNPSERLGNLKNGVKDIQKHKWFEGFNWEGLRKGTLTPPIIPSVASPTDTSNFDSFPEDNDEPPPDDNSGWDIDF
The following applies: at 0.1 µM.

The target of assay [15] is T5, cGMP-dependent protein kinase 1 (Homo sapiens). As to conditions: at 1 µM.
Assay [16] concerns the target T6, cGMP-dependent protein kinase 2 (Homo sapiens) (UniProt Q13237).
T6 sequence (whole entry): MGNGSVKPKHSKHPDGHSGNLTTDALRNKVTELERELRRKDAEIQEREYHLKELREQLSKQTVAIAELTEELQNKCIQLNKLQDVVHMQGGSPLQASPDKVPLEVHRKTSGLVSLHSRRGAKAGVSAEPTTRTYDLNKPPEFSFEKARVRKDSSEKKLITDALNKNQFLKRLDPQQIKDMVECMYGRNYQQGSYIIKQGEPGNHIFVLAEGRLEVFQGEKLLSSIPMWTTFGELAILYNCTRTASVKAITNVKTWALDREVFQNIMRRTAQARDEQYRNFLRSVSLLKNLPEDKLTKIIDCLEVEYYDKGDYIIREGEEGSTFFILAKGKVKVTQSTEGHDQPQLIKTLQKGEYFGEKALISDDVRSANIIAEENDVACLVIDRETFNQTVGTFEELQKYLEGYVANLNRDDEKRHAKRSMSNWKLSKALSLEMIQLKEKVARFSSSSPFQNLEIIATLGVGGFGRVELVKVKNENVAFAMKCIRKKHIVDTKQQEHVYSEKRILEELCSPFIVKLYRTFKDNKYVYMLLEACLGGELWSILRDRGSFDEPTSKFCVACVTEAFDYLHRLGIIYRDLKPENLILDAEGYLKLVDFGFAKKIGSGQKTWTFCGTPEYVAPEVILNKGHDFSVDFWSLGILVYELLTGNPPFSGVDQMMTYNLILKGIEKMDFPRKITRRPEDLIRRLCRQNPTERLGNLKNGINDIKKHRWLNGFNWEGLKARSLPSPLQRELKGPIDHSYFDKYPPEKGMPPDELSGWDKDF
The following applies: at 0.1 µM.

Assay [17] addresses T6, cGMP-dependent protein kinase 2 (Homo sapiens). As to conditions: at 1 µM.
Assay [18] addresses T7, cAMP-dependent protein kinase catalytic subunit PRKX (Homo sapiens) (UniProt P51817).
T7 sequence (whole entry): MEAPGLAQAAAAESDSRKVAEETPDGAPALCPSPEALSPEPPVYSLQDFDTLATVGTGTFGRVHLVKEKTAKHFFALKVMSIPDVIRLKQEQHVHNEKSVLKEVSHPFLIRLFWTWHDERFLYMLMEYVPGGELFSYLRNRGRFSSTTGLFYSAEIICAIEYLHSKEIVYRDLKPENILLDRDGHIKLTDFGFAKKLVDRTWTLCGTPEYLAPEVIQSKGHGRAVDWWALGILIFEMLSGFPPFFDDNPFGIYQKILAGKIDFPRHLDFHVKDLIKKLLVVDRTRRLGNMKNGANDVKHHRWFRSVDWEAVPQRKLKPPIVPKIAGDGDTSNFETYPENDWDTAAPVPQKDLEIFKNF
The following applies: at 0.1 µM.

Assay [19] deals with T7, cAMP-dependent protein kinase catalytic subunit PRKX (Homo sapiens). The following applies: at 1 µM.
For assay [20], the target named is Rho-associated protein kinase 1 (Homo sapiens) (UniProt Q13464). The following applies: at 0.1 µM.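 Note: values are mean percent inhibition of ROCK1.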
Rho-associated protein kinase 1 (Homo sapiens), sequence (Q13464 2-1354 limits assumed): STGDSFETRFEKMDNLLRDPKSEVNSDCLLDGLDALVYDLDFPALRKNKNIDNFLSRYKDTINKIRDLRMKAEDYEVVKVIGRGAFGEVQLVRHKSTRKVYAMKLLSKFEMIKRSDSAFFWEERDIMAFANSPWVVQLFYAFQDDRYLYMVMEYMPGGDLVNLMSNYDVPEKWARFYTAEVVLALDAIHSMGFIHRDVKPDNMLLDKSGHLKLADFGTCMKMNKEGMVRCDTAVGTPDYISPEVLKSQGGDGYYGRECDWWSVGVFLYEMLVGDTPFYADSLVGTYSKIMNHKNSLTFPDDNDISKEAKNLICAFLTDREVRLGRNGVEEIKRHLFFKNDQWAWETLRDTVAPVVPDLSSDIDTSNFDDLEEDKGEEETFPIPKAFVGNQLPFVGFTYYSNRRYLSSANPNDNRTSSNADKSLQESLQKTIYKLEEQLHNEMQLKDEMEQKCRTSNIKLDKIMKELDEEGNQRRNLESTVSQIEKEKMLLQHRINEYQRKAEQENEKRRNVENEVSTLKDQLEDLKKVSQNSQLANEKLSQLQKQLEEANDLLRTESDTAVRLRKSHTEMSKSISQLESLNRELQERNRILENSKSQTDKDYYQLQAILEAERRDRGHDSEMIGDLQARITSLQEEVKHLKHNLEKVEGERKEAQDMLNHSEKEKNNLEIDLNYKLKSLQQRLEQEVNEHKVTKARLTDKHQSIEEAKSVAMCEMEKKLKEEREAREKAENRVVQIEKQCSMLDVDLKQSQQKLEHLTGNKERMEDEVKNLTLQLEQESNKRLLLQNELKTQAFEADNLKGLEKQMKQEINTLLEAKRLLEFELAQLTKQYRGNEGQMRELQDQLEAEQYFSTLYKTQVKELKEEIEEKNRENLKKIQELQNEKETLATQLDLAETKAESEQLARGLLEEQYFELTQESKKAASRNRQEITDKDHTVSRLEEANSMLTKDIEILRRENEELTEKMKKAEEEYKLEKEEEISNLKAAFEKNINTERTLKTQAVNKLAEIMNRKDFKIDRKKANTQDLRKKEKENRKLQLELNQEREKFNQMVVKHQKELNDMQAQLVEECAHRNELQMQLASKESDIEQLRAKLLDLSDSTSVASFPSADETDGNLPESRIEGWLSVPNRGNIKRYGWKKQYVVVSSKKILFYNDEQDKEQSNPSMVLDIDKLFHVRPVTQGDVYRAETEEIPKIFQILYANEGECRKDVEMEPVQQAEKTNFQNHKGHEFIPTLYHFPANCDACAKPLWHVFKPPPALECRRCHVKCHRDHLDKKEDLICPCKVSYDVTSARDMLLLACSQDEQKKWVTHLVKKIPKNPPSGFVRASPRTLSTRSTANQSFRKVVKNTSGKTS

Protein kinase C theta type (Homo sapiens), sequence (Q04759 whole entry, looked up): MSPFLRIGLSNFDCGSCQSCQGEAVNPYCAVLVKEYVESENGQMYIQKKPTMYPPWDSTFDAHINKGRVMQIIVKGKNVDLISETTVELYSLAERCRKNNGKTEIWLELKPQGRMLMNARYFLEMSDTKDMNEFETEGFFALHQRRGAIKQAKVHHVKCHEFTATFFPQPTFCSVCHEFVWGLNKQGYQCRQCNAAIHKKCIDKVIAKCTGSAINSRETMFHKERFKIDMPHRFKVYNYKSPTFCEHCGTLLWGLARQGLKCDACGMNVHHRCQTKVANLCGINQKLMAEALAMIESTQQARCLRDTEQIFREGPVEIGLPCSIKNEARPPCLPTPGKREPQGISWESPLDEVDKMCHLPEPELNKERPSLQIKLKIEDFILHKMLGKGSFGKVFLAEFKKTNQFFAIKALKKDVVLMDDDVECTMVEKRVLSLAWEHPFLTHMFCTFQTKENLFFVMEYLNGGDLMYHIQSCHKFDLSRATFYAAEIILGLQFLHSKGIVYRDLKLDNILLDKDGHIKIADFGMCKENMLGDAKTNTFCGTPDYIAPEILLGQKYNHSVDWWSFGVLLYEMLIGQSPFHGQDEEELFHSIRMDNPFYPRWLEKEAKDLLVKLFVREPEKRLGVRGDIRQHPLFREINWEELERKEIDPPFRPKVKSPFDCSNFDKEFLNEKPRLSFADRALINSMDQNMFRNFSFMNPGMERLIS
Protein kinase C beta type (Homo sapiens), sequence (P05771 2-671 limits assumed): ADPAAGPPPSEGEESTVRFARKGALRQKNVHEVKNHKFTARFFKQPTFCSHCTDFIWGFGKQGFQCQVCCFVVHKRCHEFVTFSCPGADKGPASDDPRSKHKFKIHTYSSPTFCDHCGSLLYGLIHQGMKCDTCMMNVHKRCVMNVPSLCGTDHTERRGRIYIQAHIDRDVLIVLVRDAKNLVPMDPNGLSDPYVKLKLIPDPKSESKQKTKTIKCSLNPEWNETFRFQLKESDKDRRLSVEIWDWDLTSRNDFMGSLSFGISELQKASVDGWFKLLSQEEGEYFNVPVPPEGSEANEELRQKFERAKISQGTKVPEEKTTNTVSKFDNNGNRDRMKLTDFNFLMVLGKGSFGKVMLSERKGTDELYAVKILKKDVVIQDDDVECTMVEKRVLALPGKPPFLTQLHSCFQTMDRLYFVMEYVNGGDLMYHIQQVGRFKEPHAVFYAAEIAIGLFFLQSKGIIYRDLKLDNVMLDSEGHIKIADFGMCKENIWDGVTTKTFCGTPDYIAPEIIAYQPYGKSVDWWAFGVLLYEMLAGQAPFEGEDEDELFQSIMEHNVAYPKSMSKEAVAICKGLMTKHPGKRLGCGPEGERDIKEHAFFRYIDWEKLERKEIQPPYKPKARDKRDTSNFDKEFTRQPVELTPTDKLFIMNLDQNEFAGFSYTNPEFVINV

For the compound `Clc1ccc(CNc2nccc(-c3cnn4ncccc34)n2)cc1`, the inhibition was 4.31% in [1]; -0.38% in assay [2]; -1.34% in [3]; 1.01% in assay [4]; 1.73% in assay [5]; 0.21% in assay [6]. The inhibition in assay [7] turned out to be 0.83%; in assay [8], 1.24%; in assay [9], 4.11%; in assay [10] it was 1.12%; in [11], 5.34%; in [12], 0.83%. Also, the inhibition in assay [13] is 3.93%; in assay [14], 2.07%; in assay [15], 6.09%; in assay [16], -0.17%; in assay [17], 3.68%; in assay [18] it was 0.56%. Further, the results for the inhibition in assay [19] and in [20] were 1.41% and 0.21%, respectively.
